This note sets out measurements from PubChem BioAssay (NCATS).

The structures appear in SMILES notation. Results filed as inconclusive are left out. Active and inactive are the calls of the source. Unless noted, calls come from the whole dose curve; as a rule, active = well fitted curve in the direction sought with a large enough effect; inconclusive = small, poorly fitted or top-dose-only effect, or another doubt; inactive = no such curve, though single readings can be large; an effect the other way counts as inactive or inconclusive.

The target in assay [1] is Atrial natriuretic peptide receptor 2 (Homo sapiens) (UniProt P20594). As to the kind of experiment: Natriuretic polypeptide receptor (hNpr2) antagonism - Pilot subtype selectivity assay (AID 1347050; calls by dose curve; note: potency is the fitted concentration of half-maximal effect). A digest of the protocol:
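cGMP-sensor HEK293/hNpr2 cells; 2% GloSensor reagent 2 h RT; compounds 30 min; baseline luminescence read; 1 nM hNppC agonist 20 min RT; final luminescence read by CCD camera. Antagonism = reduced post-agonist signal.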

The target in assay [2] is Parathyroid hormone/parathyroid hormone-related peptide receptor (Homo sapiens) (UniProt Q03431). Nature of the assay: qHTS for PTHR1 Agonists: Optimization Screen against the NCGC LOPAC library (AID 1347079).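 Note: GloSensor cAMP luminescence in HEK-293 GP2 cells expressing human PTHR1 with IBMX.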 The method, boiled down:
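Compounds were tested across a qHTS titration. PTHR1-expressing GP2 cells report cAMP rises via GloSensor luminescence after 1 hr compound exposure at 37C with IBMX present.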
Background: In qHTS, concentration-response curves come from the screen itself.

Assay [3] has as its target T1, Tyrosine-protein phosphatase non-receptor type substrate 1 (Homo sapiens) + Leukocyte surface antigen CD47 (Homo sapiens) (UniProt P78324+Q08722). As to the kind of experiment: CD47-SIRPalpha protein protein interaction - LANCE assay qHTS validation (AID 1347057; active = well fitted curve in the direction sought with a large enough effect in the signal ratio, with a control signal flat, not every such curve was filed as active; the % refers to the signal ratio; note: potency is the fitted concentration of half-maximal effect). The method, boiled down: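 First, His-tagged CD47 and Eu-labelled anti-His antibody met the compound for 30 min; next, site-specifically biotinylated SIRPalpha was added for 30 min; finally streptavidin-APC was added before reading the TR-FRET ratio.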
On the technique in general: Time-resolved FRET reads energy transfer from a long-lived donor to a nearby acceptor.

For assay [4], the target named is T1, Tyrosine-protein phosphatase non-receptor type substrate 1 (Homo sapiens) + Leukocyte surface antigen CD47 (Homo sapiens). As to the kind of experiment: CD47-SIRPalpha protein protein interaction - HTRF assay qHTS validation (AID 1347058; active = well fitted curve in the direction sought with a large enough effect in the signal ratio, not every such curve was filed as active; the % refers to the signal ratio; note: series mostly up to about 38 µM). The method, boiled down:
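TR-FRET read (Ch1/Ch2 ratio) of soluble extracellular CD47 and Avi-biotinylated SIRPalpha domains in PBS pH 7.4 with 0.05% IGEPAL; 7-point compound titration. Sequential 30 min room-temperature steps; non-biotinylated SIRPalpha as control inhibitor.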

Assay [5] shares this target. As to the kind of experiment: CD47-SIRPalpha protein protein interaction - Alpha assay qHTS validation (AID 1347059).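 Note: bead proximity luminescence from CD47 binding SIRPalpha after compound preincubation with SIRPalpha.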 A digest of the protocol: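 Soluble extracellular domains: Avi-tag biotinylated SIRPalpha (25 nM) preincubated 30 min RT with compound, then 6His-CD47 (12.5 nM) 30 min; Ni-NTA acceptor and streptavidin donor beads (10 ug/mL) 30 min, AlphaScreen read. PBS pH 7.4, 0.05% IGEPAL.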

A short description of assay [6]: NS1 protein of Zika virus - qHTS assay to identify small molecule inhibitors in human HEK 293 cells (AID 1347053). Note: series mostly up to about 46 µM; nearly all actives have a fitted effect of over 55% in size. The method, boiled down:
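Inhibition of NS1 expression was scored in HEK 293 cells given compound 1 h ahead of MR766 virus (MOI = 0.5). Following 24 h at 37 C, two anti-NS1 antibodies generated a TR-FRET signal, scaled between uninfected and infected controls.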

The nature of assay [7]: qHTS of pediatric cancer cell lines to identify multiple opportunities for drug repurposing: Primary screen for TC32 cells (AID 1347089). Note: nearly all actives have a fitted effect of over 60% in size. The method, boiled down:
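qHTS, TC32, 48 h drug treatment, CellTiter-Glo luminescence as a proxy for metabolically active cells; primary top concentration 46 µM (MIPE 11-pt, NPC 8-pt); confirmatory 11-pt.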

A short description of assay [8]: qHTS of pediatric cancer cell lines to identify multiple opportunities for drug repurposing: Primary screen for DAOY cells (AID 1347090). Note: series mostly up to about 46 µM; nearly all actives have a fitted effect of over 55% in size. A digest of the protocol: (§1)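 Eight- or eleven-point concentration series, 48 h treatment at 37 degrees C in growth media; readout CellTiter-Glo luminescence. Potency and efficacy were taken from the concentration-response curves.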

A short description of assay [9]: qHTS of pediatric cancer cell lines to identify multiple opportunities for drug repurposing: Primary screen for SJ-GBM2 cells (AID 1347091). A digest of the protocol:
as §1

Assay [10] can be described thus: qHTS of pediatric cancer cell lines to identify multiple opportunities for drug repurposing: Primary screen for A673 cells (AID 1347092). Note: nearly all actives have a fitted effect of over 45% in size. The method, boiled down: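 Luminescence from CellTiter-Glo, taken after 15 min at room temperature, served as the proxy for metabolically active cells following 48 h treatment. Both potency and efficacy were taken from curves fitted to the titration data.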

A short description of assay [11]: qHTS of pediatric cancer cell lines to identify multiple opportunities for drug repurposing: Primary screen for SK-N-MC cells (AID 1347093). Note: series mostly up to about 46 µM. The method, boiled down: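 Metabolically active cells were quantified by ATP-dependent luminescence (CellTiter-Glo, 15 min at room temperature) following 48 h treatment. Cells had been plated at 500-1,000 per well and settled for 5 h beforehand.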

Assay [12] is described as follows: qHTS of pediatric cancer cell lines to identify multiple opportunities for drug repurposing: Primary screen for BT-37 cells (AID 1347094). Note: series mostly up to about 57 µM. The method, boiled down: (§2)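 Cells seeded at 500-1,000 cells/well in growth media, rested 5 hours at 37 degrees C, 5% CO2, then dosed; MIPE compounds at 11-point (from 0.78 nM) and NPC at 8-point (from 0.59 nM) final concentrations. Viability by CellTiter-Glo luminescence after 48 hours.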

Assay [13] can be described thus: qHTS of pediatric cancer cell lines to identify multiple opportunities for drug repurposing: Primary screen for NB-EBc1 cells (AID 1347095). The method, boiled down:
as §2

Assay [14] can be described thus: qHTS of pediatric cancer cell lines to identify multiple opportunities for drug repurposing: Primary screen for U-2 OS cells (AID 1347096). Note: nearly all actives have a fitted effect of over 50% in size. The method, boiled down: (§3)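 Cells (500-1,000/well) in growth media were settled 5 h at 37 degrees C, then given compounds for 48 h. Viability was read as CellTiter-Glo luminescence. Primary runs used MIPE at 11 points (0.78 nM-46 µM) and NPC at 8 points (0.59 nM-46 µM); follow-ups used 11 points.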

Assay [15] can be described thus: qHTS of pediatric cancer cell lines to identify multiple opportunities for drug repurposing: Primary screen for Saos-2 cells (AID 1347097). Note: nearly all actives have a fitted effect of over 40% in size. The method, boiled down: as §2
Assay [16] can be described thus: qHTS of pediatric cancer cell lines to identify multiple opportunities for drug repurposing: Primary screen for SK-N-SH cells (AID 1347098).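 Note: DMSO served as neutral control and bortezomib at 2.3 µM as positive control; nearly all actives have a fitted effect of over 65% in size.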 A digest of the protocol:
(§4)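 Cells (500-1,000/well) rested 5 h, then received compounds for 48 h; metabolically active cells were measured by CellTiter-Glo luminescence. Final concentrations spanned up to 46 µM (MIPE, 11-point) or 0.59 nM-46 µM (NPC, 8-point) in primary screens, 11-point in follow-ups.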

The nature of assay [17]: qHTS of pediatric cancer cell lines to identify multiple opportunities for drug repurposing: Primary screen for LAN-5 cells (AID 1347100). The method, boiled down:
as §3

Assay [18] can be described thus: qHTS of pediatric cancer cell lines to identify multiple opportunities for drug repurposing: Primary screen for BT-12 cells (AID 1347101). Note: nearly all actives have a fitted effect of over 25% in size. The method, boiled down: as §4
Assay [19] in a line: qHTS of pediatric cancer cell lines to identify multiple opportunities for drug repurposing: Primary screen for Rh18 cells (AID 1347102). Note: nearly all actives have a fitted effect of over 65% in size. A digest of the protocol: as §3

T1 sequence (P78324 whole entry, looked up): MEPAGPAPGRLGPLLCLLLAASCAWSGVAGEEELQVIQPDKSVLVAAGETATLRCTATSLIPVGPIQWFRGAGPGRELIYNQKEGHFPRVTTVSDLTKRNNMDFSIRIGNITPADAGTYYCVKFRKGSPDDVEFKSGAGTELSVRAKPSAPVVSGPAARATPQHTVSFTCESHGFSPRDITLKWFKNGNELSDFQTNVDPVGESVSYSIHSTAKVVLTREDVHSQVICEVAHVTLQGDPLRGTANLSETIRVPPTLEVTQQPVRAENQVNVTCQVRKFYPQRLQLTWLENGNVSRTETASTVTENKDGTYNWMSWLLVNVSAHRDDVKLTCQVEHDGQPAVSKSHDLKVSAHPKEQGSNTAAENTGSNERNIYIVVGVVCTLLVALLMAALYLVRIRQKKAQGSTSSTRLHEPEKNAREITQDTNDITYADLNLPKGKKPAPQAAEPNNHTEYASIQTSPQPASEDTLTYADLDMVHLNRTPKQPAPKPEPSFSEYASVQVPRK
T1 sequence (Q08722 whole entry, looked up): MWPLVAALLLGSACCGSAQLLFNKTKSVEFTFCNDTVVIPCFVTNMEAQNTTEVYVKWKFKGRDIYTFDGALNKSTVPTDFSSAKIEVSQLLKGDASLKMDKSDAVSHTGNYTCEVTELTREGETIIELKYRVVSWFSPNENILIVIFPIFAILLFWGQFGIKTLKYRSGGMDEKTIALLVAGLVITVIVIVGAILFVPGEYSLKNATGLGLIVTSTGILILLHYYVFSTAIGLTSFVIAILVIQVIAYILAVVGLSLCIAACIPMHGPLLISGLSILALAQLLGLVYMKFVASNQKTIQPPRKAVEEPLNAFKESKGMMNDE
Sequence of Atrial natriuretic peptide receptor 2 (Homo sapiens) (P20594 whole entry, looked up): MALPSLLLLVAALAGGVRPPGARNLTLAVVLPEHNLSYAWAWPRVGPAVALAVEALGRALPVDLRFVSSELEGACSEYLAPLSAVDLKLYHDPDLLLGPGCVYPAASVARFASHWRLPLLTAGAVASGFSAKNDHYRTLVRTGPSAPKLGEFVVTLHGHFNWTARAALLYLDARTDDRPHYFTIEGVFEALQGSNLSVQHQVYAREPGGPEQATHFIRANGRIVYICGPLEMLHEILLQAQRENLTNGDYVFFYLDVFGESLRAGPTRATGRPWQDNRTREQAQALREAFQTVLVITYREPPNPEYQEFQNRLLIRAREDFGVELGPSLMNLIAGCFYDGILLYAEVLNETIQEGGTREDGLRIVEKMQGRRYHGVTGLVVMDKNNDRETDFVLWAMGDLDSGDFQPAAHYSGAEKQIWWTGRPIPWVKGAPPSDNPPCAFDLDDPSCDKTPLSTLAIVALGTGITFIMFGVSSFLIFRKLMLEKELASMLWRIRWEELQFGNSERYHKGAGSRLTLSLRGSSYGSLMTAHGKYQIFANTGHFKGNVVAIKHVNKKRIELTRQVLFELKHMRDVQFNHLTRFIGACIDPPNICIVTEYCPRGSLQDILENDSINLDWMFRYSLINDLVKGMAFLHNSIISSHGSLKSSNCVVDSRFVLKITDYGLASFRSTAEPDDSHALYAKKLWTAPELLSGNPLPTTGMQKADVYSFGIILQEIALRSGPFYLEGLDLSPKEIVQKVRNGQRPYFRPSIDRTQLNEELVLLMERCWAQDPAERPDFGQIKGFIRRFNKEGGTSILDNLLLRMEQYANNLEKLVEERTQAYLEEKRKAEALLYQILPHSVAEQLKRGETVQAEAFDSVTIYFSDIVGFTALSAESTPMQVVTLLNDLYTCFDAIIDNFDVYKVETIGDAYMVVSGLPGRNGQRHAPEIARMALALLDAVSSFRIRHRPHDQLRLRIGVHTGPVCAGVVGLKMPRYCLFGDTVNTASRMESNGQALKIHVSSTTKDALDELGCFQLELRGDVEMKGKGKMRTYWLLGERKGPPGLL
Sequence of Parathyroid hormone/parathyroid hormone-related peptide receptor (Homo sapiens) (Q03431 whole entry, looked up): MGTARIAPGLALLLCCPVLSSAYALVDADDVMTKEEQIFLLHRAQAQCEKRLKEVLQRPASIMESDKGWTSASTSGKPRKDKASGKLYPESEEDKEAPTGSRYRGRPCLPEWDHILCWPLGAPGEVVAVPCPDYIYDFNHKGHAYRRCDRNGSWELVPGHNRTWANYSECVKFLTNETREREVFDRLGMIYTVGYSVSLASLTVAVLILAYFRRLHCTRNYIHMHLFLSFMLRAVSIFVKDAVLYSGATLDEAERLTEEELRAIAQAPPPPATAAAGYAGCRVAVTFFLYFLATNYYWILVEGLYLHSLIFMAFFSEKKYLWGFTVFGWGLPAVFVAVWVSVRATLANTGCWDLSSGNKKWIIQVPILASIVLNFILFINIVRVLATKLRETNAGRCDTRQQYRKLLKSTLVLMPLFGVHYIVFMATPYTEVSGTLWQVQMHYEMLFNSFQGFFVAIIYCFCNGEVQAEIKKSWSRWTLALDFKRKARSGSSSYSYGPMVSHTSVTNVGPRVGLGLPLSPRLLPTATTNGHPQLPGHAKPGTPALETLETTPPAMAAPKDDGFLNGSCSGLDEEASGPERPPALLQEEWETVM

As to `CCCC1(C)C(C#N)(C#N)C1(C#N)C#N`, the Potency in assay [1] is 4.65 µM (active). For the same compound, the Potency entry in [2] is “inactive”.

On to `NC[C@@H]1O[C@H](C23CC4CC(CC(C4)C2)C3)Cc2c1ccc(O)c2O`, for which the Potency result in assay [1], in [3] and in [2] was “inactive” each time. The outcome in assay [4] was inactive.

`CC(=O)N[C@H](C(=O)O)C(C)(C)SN=O`: the Potency result in assay [1], in assay [3] and in assay [5] was “inactive” in each case. For the same compound, in [4], the outcome was inactive.

For the compound `Nc1nc(Cl)nc2c1ncn2[C@@H]1O[C@H](COP(=O)(O)OP(=O)(O)OP(=O)(O)O)[C@@H](O)[C@H]1O`, the Potency entry in assay [1], in assay [3], in assay [5] and in [2] was “inactive” throughout. Besides, the outcome in [4] was inactive.

With `CCc1c(C(=O)NCCc2ccc(N3CCCCC3)cc2)[nH]c2ccc(Cl)cc12`, the Potency entry in assay [1] and in assay [2] was “inactive” throughout.

For `OCC1O[C@H]([S-])[C@H](O)[C@@H](O)[C@@H]1O.[Au+]` (some centres not stated), the Potency entry in [1] was “inactive”. Further, in [3], the Potency was 5.85 µM (active).

Turning to `C[N+](C)(CCCCCC[N+](C)(C)CCCN1C(=O)c2cccc3cccc(c23)C1=O)CCCN1C(=O)c2cccc3cccc(c23)C1=O`, the Potency result in assay [1] and in [2] was “inactive” each time.

For the compound `COc1cc(C(O)CO)ccc1OS(=O)(=O)O` (configuration not stated), the Potency entry in assay [1], in [3], in [5] and in assay [2] was “inactive” throughout. Further, in assay [4], the outcome was inactive.

Consider `O=C(O)/C=C/C(O)c1ccc(Cl)cc1` (configuration not stated), for which the Potency result in [1] and in assay [2] was “inactive” throughout.

Take `O=C(O)[C@@H]1C[C@@H](C(=O)O)N1`: the Potency entry in assay [1] and in assay [2] was “inactive” in each case.

`Fc1ccc(C(OCCCc2cnc[nH]2)c2ccc(F)cc2)cc1`: the Potency entry in assay [1], in assay [3] and in [2] was “inactive” each time. Moreover, the result in assay [4] was inactive.

Take `NCCCCC(=O)O`: the Potency result in assay [1], in assay [6] and in [2] was “inactive” each time.

For the compound `Cc1ccc(O)c(N=Nc2ccccc2)n1`, in assay [1], the Potency is 10.4 µM (active). Also, the Potency entry in assay [3] and in assay [2] was “inactive” in each case.

As to `COc1ccccc1N1CCN(CCCCNS(=O)(=O)c2cccc3c(N(C)C)cccc23)CC1`, the Potency entry in assay [1] and in [2] was “inactive” in each case.

`Cc1ccccc1CNc1ncnc2c1ncn2C1OC(CO)C(O)C1O` (configuration not stated): the Potency entry in assay [1] and in assay [2] was “inactive” in each case.

As to `Cc1ccc(S(=O)(=O)/C=C/C#N)cc1`, the Potency in assay [1] is 9.27 µM (active). The Potency result in assay [3], in assay [5] and in assay [2] was “inactive” in each case. In addition, the outcome in assay [4] was inactive.

Consider `CC(C)(C)c1ccc(S(=O)(=O)/C=C/C#N)cc1`, for which the Potency in [1] was 7.36 µM (active). Moreover, the Potency entry in [3], in [5] and in assay [2] was “inactive” throughout. The result in assay [4] was inactive.

On to `O=C1C(SCCO)=C(SCCO)C(=O)c2ccccc21`, for which, in [1], the Potency is 2.93 µM (active). Besides, the Potency result in assay [3] and in assay [5] was “inactive” in each case.

As for `OC[C@H]1O[C@@H](n2cnc3c(Nc4ccccc4)ncnc32)[C@H](O)[C@@H]1O`, the Potency entry in assay [1] and in assay [2] was “inactive” each time.

As to `CC(C)NC[C@H](O)COc1cccc2[nH]ccc12`, the Potency result in assay [1], in [3], in assay [5] and in assay [2] was “inactive” each time. Further, the result in assay [4] was inactive.

With `CCCCN1CCC(n2c(=O)[nH]c3ccccc32)CC1`, the Potency entry in [1] and in assay [2] was “inactive” each time.

Take `Cc1nc2sccn2c(=O)c1CCN1CCC(=C(c2ccccc2)c2ccc(F)cc2)CC1`: the Potency entry in assay [1] and in assay [2] was “inactive” in each case.

Regarding `C=C[C@@H]1CN2CC[C@@H]1C[C@H]2[C@H](O)c1ccnc2ccc(OC)cc12`, the Potency entry in [1], in [6] and in [2] was “inactive” each time.

Regarding `COC(=O)c1c(C)[nH]c(C)c1C(=O)c1ccccc1Cc1ccccc1`, the Potency result in assay [1], in [3] and in assay [5] was “inactive” throughout. Also, in assay [4], the result was inactive.

As for `CN1CCc2cc(NC(=O)Nc3cccnc3)ccc21`, the Potency result in [1], in assay [3], in [5] and in assay [2] was “inactive” each time. Moreover, in [4], the result was inactive.

For the compound `CC(=O)/C=C1\C(=O)N(C)c2ccccc21`, the Potency in assay [1] is 14.7 µM (active). Besides, the Potency result in assay [3], in [5] and in [2] was “inactive” in each case.

`CCC1C(=O)OCC1Cc1cncn1C` (configuration not stated): the Potency result in assay [1], in assay [3], in assay [5], in assay [7], in assay [8] and in assay [9] was “inactive” throughout. Also, the Potency result in assay [10], in [11], in assay [12], in [13], in assay [14] and in assay [15] was “inactive” throughout. Moreover, the Potency result in assay [16], in assay [17], in [18] and in assay [19] was “inactive” throughout. Besides, the outcome in assay [4] was inactive.

With `CN(C)c1nc2c(Br)c(Br)c(Br)c(Br)c2[nH]1`, the Potency entry in [1] and in assay [2] was “inactive” each time.

As to `Nc1nc(Nc2ccccc2)nc2c1ncn2[C@@H]1O[C@H](CO)[C@@H](O)[C@H]1O`, the Potency result in assay [1], in [3], in assay [5] and in [2] was “inactive” throughout. Further, the outcome in assay [4] was inactive.

As for `O=C(O)CCCC[C@@H]1CCSS1`, the Potency result in assay [1], in assay [6] and in assay [2] was “inactive” in each case.

On to `N=C(N)SCCc1ccc(CCSC(=N)N)cc1`, for which the Potency result in assay [1] and in assay [2] was “inactive” throughout.

For the compound `CCCCCCCCCCCCCCCCCCN(CCCCCCCCCCCCCCCCCC)CCCN(CCO)CCO`, the Potency entry in assay [6], in assay [3] and in assay [5] was “inactive” each time. Also, the outcome in [4] was inactive.

Regarding `C[N+]1(C)C2CC(OC(=O)[C@H](CO)c3ccccc3)CC1C1OC12` (some centres not stated), the Potency entry in [6], in assay [3], in assay [5] and in assay [2] was “inactive” in each case. Besides, the result in assay [4] was inactive.

On to `CC(C)c1cccc(C(C)C)c1N1C(=O)c2ccc(O)cc2C1=O`, for which the Potency result in assay [6], in assay [3] and in assay [5] was “inactive” each time. Further, in [4], the outcome was inactive.

For the compound `CCC(CO)Nc1nc(NCc2ccccc2)c2ncn(C(C)C)c2n1` (configuration not stated), in [6], the Potency result was “inactive”.
